The record followed here is PubChem BioAssay (EPA / NIEHS).

“And” between values parts separate entries of the source, which are not always exact repeats. Equal entries are not always repeated. A structure can be active in one record and inactive in another. The source made the active and inactive calls. The calls were made as follows: active = hit-call score of the fitted dose curve at least 0.9, where 1 is the maximum; inactive = score below 0.9.

Assay [1] in a line: IUF_NPC2c_oligodendrocyte_migration_120hr: Leibniz Research Institute for Environmental Medicine (IUF) 120-hour Neural Progenitor Cell Migration Assay for Oligodendrocyte Migration (NPC2c) (AID 2284297).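 Also: O4-positive oligodendrocyte migration distance divided by radial glia migration distance.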 The method in brief: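 Exposure runs 5 days from differentiation onset at 37C, seven concentrations plus solvent control, DMSO at most 0.1%, applied to primary hNPC spheres on laminin. After fixation, O4 immunostaining gives oligodendrocyte distance from the sphere core, relative to radial glia migration.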

Assay [2] can be described thus: IUF_NPC2a_radial_glia_migration_72hr: Leibniz Research Institute for Environmental Medicine (IUF) 72-hour Neural Progenitor Cell Migration Assay for Radial Glia Migration (NPC2a) (AID 2284299). A digest of the protocol: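 Spheres of human primary neural progenitors migrate on poly-D-lysine/laminin under compound exposure at 37C, 5% CO2. The 72 h radial glia migration distance comes from brightfield images, measured manually.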

Assay [3] can be described thus: IUF_NPC2b_neuronal_migration_120hr: Leibniz Research Institute for Environmental Medicine (IUF) 120-hour Neural Progenitor Cell Migration Assay for Neuron Migration (NPC2b) (AID 2284300). A digest of the protocol:
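TUBB3-positive neurons are imaged after 120 h of differentiation, and their mean distance from the sphere edge is normalised to radial glia migration. Single 0.3 mm fetal hNPC spheres on poly-D-lysine/laminin received 7 compound concentrations, ≤0.1% DMSO, refreshed at day 3.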

Read-out in assay [4]: TIMP metallopeptidase inhibitor 2 (TIMP2), TIMP2 (gene 7077)
Briefly: BSK_hDFCGF_TIMP2: BioMAP Diversity Plus: hDFCGF Assay for TIMP metallopeptidase inhibitor 2 (TIMP2) Biomarker Activity (AID 2284289). To be noted: primary human foreskin fibroblasts. The method in brief: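 Primary human foreskin fibroblasts in the hDFCGF system, dosed for 24 h; TIMP-2 level measured by ELISA, fitted in the positive direction against DMSO; cytotoxicity checked in parallel by sulforhodamine B total protein staining.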

Read-out in assay [5]: Interleukin-1 alpha (IL1a), IL1A (gene 3552)
Briefly: BSK_IMphg_IL1a: BioMAP Diversity Plus: IMphg Assay for Interleukin-1 alpha (IL1a) Biomarker Activity (AID 2284290). As to conditions: primary human endothelial cells with macrophages. A digest of the protocol: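 IL-1α is quantified by ELISA at 24 h in the endothelial/macrophage IMphg co-culture, with gain of signal fitted relative to DMSO. Parallel SRB total-protein staining flags overt toxicity.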

Read-out in assay [6]: Macrophage colony-stimulating factor (MCSF), CSF1 (gene 1435)
Briefly: BSK_IMphg_MCSF: BioMAP Diversity Plus: IMphg Assay for Macrophage colony-stimulating factor (MCSF) Biomarker Activity (AID 2284293). As to conditions: primary human endothelial cells with macrophages. A digest of the protocol:
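M-CSF was measured by ELISA in human venular endothelial cell/macrophage co-cultures dosed for 24 hours. Sulforhodamine B staining of parallel cultures assessed cytotoxicity; data fitted against DMSO baseline.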

Read-out in assay [7]: Interleukin-10 (IL10), IL10 (gene 3586)
Briefly: BSK_IMphg_IL10: BioMAP Diversity Plus: IMphg Assay for Interleukin-10 (IL10) Biomarker Activity (AID 2284294). As to conditions: primary human endothelial cells with macrophages. A digest of the protocol: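 IL-10 read by ELISA after 24 h chemical exposure of primary human venular endothelial cell/macrophage cocultures, with DMSO as baseline. Parallel SRB staining (560 nm) gauged overt cytotoxicity.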

Assay [8] can be described thus: BSK_IMphg_SRB.Mphg: Macrophage Viability Assessment in the BioMAP Diversity Plus: IMphg Assay (AID 2284295). To be noted: primary human endothelial cells with macrophages. A digest of the protocol: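 Cytotoxicity read-out: parallel cultures fixed with 10% TCA, stained with 0.1% sulforhodamine B, read at 560 nm. System combines venular endothelium and macrophages; sampled 24 h post-dosing, fitted positively relative to DMSO control.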

Read-out in assay [9]: Thrombomodulin, THBD (gene 7056)
Briefly: BSK_LPS_Thrombomodulin: BioMAP Diversity Plus: LPS Assay for Thrombomodulin Biomarker Activity (AID 2284296). To be noted: primary human HUVEC with PBMC. A digest of the protocol:
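Thrombomodulin on the surface of LPS-activated endothelial/PBMC co-cultures was quantified by ELISA at 24 hours post-dosing, with DMSO as baseline. Parallel SRB total-protein staining flagged overt cytotoxicity.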

A short description of assay [10]: IUF_NPC2a_radial_glia_migration_120hr: Leibniz Research Institute for Environmental Medicine (IUF) 120-hour Neural Progenitor Cell Migration Assay for Radial Glia Migration (NPC2a) (AID 2284298). The method in brief: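 Migration distance in um, sphere core edge to migration-area edge, derived by nuclei-density algorithm from Hoechst images after 120 h compound exposure. Primary hNPC spheres differentiated on poly-D-lysine/laminin in N2 medium, 37C; medium half-replaced day 3.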

As a reminder, the AC50 is the midpoint of the concentration-response curve, whichever way the signal moves. For `CCCC(CCC)C(=O)O`, the molecule was called inactive in [1] and in assay [3]. In assay [2], the AC50 was 1330 µM (active).

Turning to `O=S(=O)(O)CCC(F)(F)C(F)(F)C(F)(F)C(F)(F)C(F)(F)C(F)(F)F`, the outcome in assay [4], in [5], in assay [6], in assay [7], in assay [8] and in [9] was inactive. Moreover, the concentration at half-maximal activity (AC50) in assay [9] was 0.227 µM (active).

Consider `FC(F)(F)C(F)(F)C(F)(F)C(F)(F)C(F)(F)C(F)(F)I`, for which the outcome in assay [4], in [5], in [6], in assay [7], in assay [8] and in [9] was inactive.

In the case of `NCC(F)(F)C(F)(F)C(F)(F)C(F)(F)F`, the outcome in assay [4], in assay [5], in [6], in assay [7], in assay [8] and in [9] was inactive.

`FC(F)=C(F)C(F)(F)C(F)(F)C(F)(F)C(F)(F)C(F)(F)C(F)(F)F`: the result in assay [4], in [5], in [6], in [7], in [8] and in assay [9] was inactive.

Take `Nc1ccn([C@@H]2O[C@H](CO)[C@@H](O)[C@@H]2O)c(=O)n1`: the outcome in assay [1], in [10], in assay [2] and in assay [3] was inactive.

For the molecule `FC(F)C(F)(F)COCC1CO1` (configuration not stated), the result in [4], in assay [5], in [6], in assay [7], in assay [8] and in assay [9] was inactive.

Consider `O=C(Cl)C(F)(F)C(F)(F)C(F)(F)C(=O)Cl`, for which the outcome in assay [4], in assay [5], in assay [6], in assay [7], in assay [8] and in assay [9] was inactive.

Regarding `OC(O)(C(F)C(O)(O)C(F)(F)F)C(F)(F)F`, the half-maximal activity concentration (AC50) is 7.41 µM (active) and 22.4 µM (active) in assay [4]; 25 µM (active) and 22.2 µM (active) in assay [7]. Besides, the outcome in assay [5], in [6], in assay [8] and in assay [9] was inactive.

On to `OCCC(F)(F)C(F)(F)C(F)(F)C(F)(F)F`, for which the outcome in assay [4], in [5], in assay [6], in [7], in assay [8] and in assay [9] was inactive.

On to `FC(F)(F)COC(OCC(F)(F)F)OCC(F)(F)F`, for which the outcome in [4], in assay [5], in assay [6], in assay [7], in assay [8] and in assay [9] was inactive.

With `Cn1cc[nH]c1=S`, the molecule was classed as inactive in assay [1], in assay [10], in [2] and in [3].

Consider `C[Si](C)(C)C(F)(F)C(F)(F)C(F)(F)F`, for which the result in [4], in assay [5], in [6], in assay [7], in [8] and in assay [9] was inactive.
